From ChEMBL document CHEMBL3988442, “University of Dundee, Small-Polar-MMV Screening Library” (2021)
The campaign covered roughly 69,000 compounds. About 1,000 (1.4%) showed an effect of 50% or more. Shown is part of a subset that was picked to be rich in strong results.

System: Leishmania donovani
Experiment: Leishmania intramacrophage assay
Assay type: functional, organism-based
Set-up: scale not given: in the data most compounds retested in dose-response had high values

`Cc1cc(NC(=O)NCC(C)N2CCc3ccccc32)no1` (stereo not given) was tested, and the “Percent Effect” value (30 µM, 30.03 µM) was 27.07%.
In the case of `CN(Cc1cccc(CCN)c1)Cc1cccc2ncccc12`, the “Percent Effect” value (30.3 µM, […]) is reported as 68.5%.
`CN(Cc1cccc(OCCO)c1)Cc1cccc2ncccc12` was tested, and the “Percent Effect” value (30.3 µM, […]) was 37.97%.
`CN(Cc1cccnc1N)Cc1cccc2ncccc12` was tested, and the “Percent Effect” value (30.3 µM, […]) was 48.64%.
For `CN(CCCc1cnn(C)c1)C(=O)C1CCC(=O)N(C2CCCC2)C1` (stereo not given), the “Percent Effect” value (30.3 µM, […]) was 11.37%.
In the case of `COCCN1CCC(CNC(=O)C2(S(C)(=O)=O)CCCC2)CC1`, the “Percent Effect” value (30.3 µM, […]) is reported as 19.2%.
With `COCCN(C)C(C(=O)O)c1ccc(F)c(C)c1` (stereo not given) the “Percent Effect” value (30.3 µM, […]) was 7.085%.
For `CC(C)NC(=O)C1CN(Cc2ccc(F)cc2)CC12CCOCC2.O=C(O)C(F)(F)F` (stereo not given), the “Percent Effect” value (30.3 µM, […]) was 44.53%.
`OC(CN1CCN(CC2CCCCC2)CC1)c1ccccc1` (stereo not given) was tested, and the “Percent Effect” value (30.3 µM, […]) was 24.85%.
With `NC(CC1CCCC1)c1ccc(Oc2ccccc2)cc1` (stereo not given) the “Percent Effect” value (30.3 µM, […]) was 99.72%.
With `Cl.NC(CC1CCCC1)c1ccccc1` (stereo not given) the “Percent Effect” value (30.3 µM, […]) was 14.4%.
`CC(C)N(C)Cc1cc(=O)n2c(n1)CN(S(=O)(=O)C1CC1)CCC2.O=C(O)C(F)(F)F` was tested, and the “Percent Effect” value (30.3 µM, […]) was 28.49%.
In the case of `CC(C)N1CCO[C@@H]2CN(C(=O)NCc3ccccc3)CC[C@@H]2C1.O=C(O)C(F)(F)F`, the “Percent Effect” value (30.3 µM, […]) is reported as 17.12%.
`CN1CCO[C@@H]2CN(C(=O)Cc3cccs3)CC[C@@H]2C1.O=C(O)C(F)(F)F` was tested, and the “Percent Effect” value (30.3 µM, […]) was 32.46%.
For `CC(C)N1CCO[C@@H]2CN(C(=O)Cc3cccs3)CC[C@@H]2C1.O=C(O)C(F)(F)F`, the “Percent Effect” value (30.3 µM, […]) was 50.53%.
For `CCOC(=O)c1nnc2ccccc2c1N1CCN(CC)CC1`, the “Percent Effect” value (30.3 µM, […]) was 18.05%.
With `COc1ccc(-n2ccnc2-c2cnc(N(C)C)nc2)cc1OC` the “Percent Effect” value (30.3 µM, […]) was 25.02%.
With `CCS(=O)(=O)c1ccc(N2CCC(N)CC2)cc1` the “Percent Effect” value (30.3 µM, […]) was 63.99%.
In the case of `CCS(=O)(=O)c1ccc(N2CCC(NC(C)=O)CC2)cc1`, the “Percent Effect” value (30 µM, 30.03 µM) is reported as -2.976%.
For `CCS(=O)(=O)c1ccc(N2CCC(NC(=O)C(C)SC)CC2)cc1` (stereo not given), the “Percent Effect” value (30.3 µM, […]) was 27.86%.
`CCS(=O)(=O)c1ccc(N2CCC(NC(=O)CCC(C)C)CC2)cc1` was tested, and the “Percent Effect” value (30 µM, 30.03 µM) was 63.78%.
For `CCS(=O)(=O)c1ccc(N2CCC(NC(=O)CC3CCCC3)CC2)cc1`, the “Percent Effect” value (30.3 µM, […]) was 22.19%.
For `CCNC(=O)NC1CCN(c2ccc(S(=O)(=O)CC)cc2)CC1`, the “Percent Effect” value (30.3 µM, […]) was 12.14%.
For `CC(=O)NCCNCc1cn(CCN2CCSCC2)nc1C`, the “Percent Effect” value (30.3 µM, […]) was 28.55%.
For `CN1C[C@H]2CN(Cc3cccc(OC(F)(F)F)c3)CCN2C1=O`, the “Percent Effect” value (30.3 µM, […]) was -1.989%.
With `O=C(Cc1cc2c(cc1Br)OCCO2)NC1CCS(=O)(=O)C1` (stereo not given) the “Percent Effect” value (30.3 µM, […]) was 5.517%.
For `CC(=O)c1ccc(C(=O)N2C[C@@H]3CC[C@H](C2)N(Cc2ccccc2)C3)s1`, the “Percent Effect” value (30.3 µM, […]) was 9.144%.
In the case of `COc1cc(F)cc(CNC(=O)Nc2ccn(CC(F)F)n2)c1`, the “Percent Effect” value (30.3 µM, […]) is reported as 16%.
In the case of `Cc1cc2c(c(-c3c[nH]c(C)n3)c1)OC(CN)C2` (stereo not given), the “Percent Effect” value (30.3 µM, […]) is reported as 38.87%.
`Cc1cc2c(c(-c3cnccn3)c1)OC(CN)C2` (stereo not given) was tested, and the “Percent Effect” value (30.3 µM, […]) was 26.74%.
With `NCC1Cc2cc(Cl)cc(-c3cncc(C(=O)N4CCCCC4)n3)c2O1` (stereo not given) the “Percent Effect” value (30.3 µM, […]) was 74.83%.
`NCC1Cc2cc(-c3cncc(C(=O)N4CCCCC4)n3)cc(F)c2O1` (stereo not given) was tested, and the “Percent Effect” value (30.3 µM, […]) was -28.1%.
With `NCC1Cc2cc(-c3cncc(C(=O)N4CCOCC4)n3)cc(Cl)c2O1` (stereo not given) the “Percent Effect” value (30.3 µM, […]) was 7.347%.
With `Cc1cc2c(c(-c3cncc(C(=O)N4CCCC4)n3)c1)OC(CN)C2` (stereo not given) the “Percent Effect” value (30.3 µM, […]) was 74.06%.
For `CC(C)n1cc(N2CC(C(=O)N3CCN(C)CC3)CC2=O)cn1` (stereo not given), the “Percent Effect” value (30.3 µM, […]) was 26.64%.
With `O=C(c1cncc(Br)c1)N1CCCc2ccc(F)cc21` the “Percent Effect” value (30.3 µM, […]) was 14.67%.
In the case of `CCc1c(C)nn(CC(=O)NC(C(=O)O)c2c(C)n[nH]c2C)c1C` (stereo not given), the “Percent Effect” value (30.3 µM, […]) is reported as 12.75%.
`Cc1ccc(CN(C)Cc2cc(C3CC3)[nH]n2)c(O)n1` was tested, and the “Percent Effect” value (30.3 µM, […]) was 5.894%.
For `Cc1nn(C)cc1S(=O)(=O)N[C@@H]1CC[C@@H](n2ccnc2C)[C@@H]1O`, the “Percent Effect” value (30.3 µM, […]) was -29.93%.
In the case of `CN1CCC/C1=N\S(=O)(=O)c1ccc(NC(=O)c2ccco2)cc1`, the “Percent Effect” value (30 µM) is reported as -21.5%.
`CCNC(=O)[C@@H]1C[C@@H](NC(=O)c2cccnc2O)CN1Cc1ccsc1` was tested, and the “Percent Effect” value (30 µM, 30.03 µM) was 19.61%.
`CCNC(=O)[C@@H]1C[C@@H](NC(=O)c2cnc[nH]c2=O)CN1Cc1ccsc1` was tested, and the “Percent Effect” value (30.3 µM, […]) was 54.56%.
For `CCNC(=O)[C@@H]1C[C@H](NC(=O)c2cncnc2C)CN1Cc1ccsc1`, the “Percent Effect” value (30.3 µM, […]) was 37.2%.
For `CC(=O)Cn1ncc(N2CCOCC2)cc1=O`, the “Percent Effect” value (30.3 µM, […]) was 4.61%.
In the case of `CCOc1ccc(CN2CCCC(c3cc4ncccc4[nH]3)C2)cc1` (stereo not given), the “Percent Effect” value (30.3 µM, […]) is reported as 54.07%.
In the case of `CC(=O)Nc1ccc(CN2CCCC(c3cc4ncccc4[nH]3)C2)cc1` (stereo not given), the “Percent Effect” value (30.3 µM, […]) is reported as 40.95%.
In the case of `Fc1ccc(CN2CCCC(c3cc4ncccc4[nH]3)C2)cc1` (stereo not given), the “Percent Effect” value (30.3 µM, […]) is reported as -0.4017%.
With `O=C(CC1NC(N2CCc3ccccc32)=NC1=O)Nc1ccc(Cl)cc1` (stereo not given) the “Percent Effect” value (30.3 µM, […]) was 9.68%.
For `Cc1nc(O)cc(CCNc2nccc(CCC(F)(F)F)n2)n1`, the “Percent Effect” value (30.3 µM, […]) was 19.16%.
`CC(Cn1cccn1)NC(=O)N1CCN(Cc2ccsc2)CC1` (stereo not given) was tested, and the “Percent Effect” value (30.3 µM, […]) was 0.9675%.
For `CC(Cn1ccnc1)NC(=O)N1CCN(Cc2ccncc2)CC1` (stereo not given), the “Percent Effect” value (30 µM) was -0.977%.
For `CC(Cn1ccnc1)NC(=O)N1CCN(Cc2ccsc2)CC1` (stereo not given), the “Percent Effect” value (30 µM) was 56.49%.
For `CN1C(=O)CC(C(=O)O)C12CCN(c1ccc3c(n1)CCCC3)CC2` (stereo not given), the “Percent Effect” value (30.3 µM, […]) was 21.03%.
For `CCn1ncnc1C(C)NC(=O)C1CCN(C(=O)COC)CC1` (stereo not given), the “Percent Effect” value (30 µM, 30.03 µM) was 54.19%.
For `CCn1ncnc1C(C)NC(=O)C1CCN(C2CCCCC2)CC1` (stereo not given), the “Percent Effect” value (30.3 µM, […]) was 10.97%.
With `CCn1ncnc1C(C)NC(=O)C1CCN(C(C)C)CC1` (stereo not given) the “Percent Effect” value (30 µM, 30.03 µM) was 5.618%.
In the case of `CC(=O)NC(C)(C)C(=O)Nc1ncc(Cc2ccc(C)c(F)c2)s1`, the “Percent Effect” value (30 µM, 30.03 µM) is reported as 11.96%.
With `Cc1nn(C)cc1-c1ccnc(N(C)Cc2noc(C(C)C)n2)n1` the “Percent Effect” value (30.3 µM, […]) was 19.89%.
In the case of `Cc1nn(C)c(C)c1-c1ccnc(N(C)Cc2nc(C(C)C)no2)n1`, the “Percent Effect” value (30.3 µM, […]) is reported as 52.75%.
For `Cc1nn(C)c(C)c1-c1ccnc(N(C)Cc2noc(C(C)C)n2)n1`, the “Percent Effect” value (30.3 µM, […]) was 46.51%.
For `CCc1nc(CN(C)C2CCN(CCC(=O)N3CCCCC3)C2)no1` (stereo not given), the “Percent Effect” value (30.3 µM, […]) was 22.94%.
`Fc1cnc(N2CCn3cc(CNc4ccccn4)nc3C2)nc1.O=C(O)C(F)(F)F.O=C(O)C(F)(F)F` was tested, and the “Percent Effect” value (30 µM, 30.03 µM) was -20.21%.
`O=C(O)C(F)(F)F.O=C(c1ccc[nH]1)N1CCn2cc(CN3CCCC3)nc2C1` was tested, and the “Percent Effect” value (30 µM, 30.03 µM) was -3.456%.
In the case of `O=C(Cc1ccc(F)cc1)N1CCn2cc(Cn3cccn3)nc2C1.O=C(O)C(F)(F)F`, the “Percent Effect” value (30 µM, 30.03 µM) is reported as -23.45%.
For `O=C(O)C(F)(F)F.O=C(c1ccc[nH]1)N1CCn2cc(Cn3cccn3)nc2C1`, the “Percent Effect” value (30.3 µM, […]) was 51.47%.
